Experimental data published in the supplement of paper PMC6555819.

Test system: RXRa DBDmut IVT, anti-RXR (DBD mutation: RXRa K156A/R161A, NR concentration 90 nM)
Assay: PBM binding z-score (relative to random genomic background probes); higher = stronger binding; sequences stand for … in GC…GCGATTGACAGCGTAGAATGAAGG
Procedure, shortened: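 For binding z-scores, the reference was random background probes on custom Agilent 4×180K protein-binding microarrays. These arrays were incubated 1 h with ligand-free nuclear receptor dimers in PBS pH 7.4, 2% milk, 0.02% Triton X-100, 1 mM DTT, 0.2 mg/mL BSA and 0.4 mg/ml salmon testes DNA. Fluorescence was scanned after antibody detection of each partner (one per run) and regression-normalized.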

| Sequence | PBM binding z-score |
| --- | --- |
| CAAACTAGGTCAGAACAGGACAGTGAAGGATGAT | 0.474 |
| TCTAGTAGATCAACAGGAGGTTAAGAAAGATCGA | 0.766 |
| TCATATAGATAAAAGGTGAAAGTCGGTGTGGTAA | 2.07 |
| TCTCGGTGGACACGAAAGGTCAGAGCTCGACATC | 0.665 |
| CCTAGCAGGCCAGGGTCTCTCAAGCATTTCGCTT | -0.912 |
| TTACCAAGGTGAGCTGAGGTCGTTGAACCAACTC | -0.0646 |
| ATCGAAAGGTCGAGGTGATTATAGAGAAAGGGAA | 0.927 |
| CGTCCAAGGTCAAAGGTCGGTGAAGAGATGACGG | 3.85 |
| AGAATGATGTTATACGTAGATCAGGGAAGAAAGT | -0.231 |
| ATTCCAAGGTGATCGTGAGGTCGTTGATACTAAC | 0.914 |
| TCTAGCAGGCCACAGGGTCACTCAAGAGGTACGG | 0.4 |
| TGTCAAAGTTCAAAGGAAACGTAAGTATCCACAC | 3.95 |
| GGAACGATGGCATTCGAGTTGATAGCATGGCGAT | -0.146 |
| CTCGAAAGGTCGTGCTCAGGTGAGTATTCCAAAC | 2.25 |
| TCTCGGAGGACACGAAGGTCAGAGGTTTCCAGAG | 0.797 |
| ATATGTAGCTTATCGGGTCATTCAGTTTGCGCAT | 1.26 |
| CCGACTGGGGCACAAAGGTTACCATACCATCCGG | -0.678 |
| GGAACGAGGGGAAAGTTGATAGCATCTGTCGACG | 0.287 |
| CGAACTAGGTGATCCAGGACAGTGAATACATTGA | 0.07 |
| TCATATAGGTAAACGGTGAAAGTCGGTGTGGTAA | 1.47 |

| Sequence | PBM binding z-score |
| --- | --- |
| CCGACTGGGGCAGAAAGGTTGCCATACCATCCGG | -1.11 |
| ATAGGTAGGTTAGCTGGGGTCATTCAGACTAGGC | 2.2 |
| CCTACTGGGCCATAAGGTCATTGATATCAACGTT | 1.01 |
| TCTAGCAGGCCCGAGGGTCACTCAAGAGGTACGG | 0.126 |
| CCTACAGGGCCACGAAAGGTCATTGATTCAGTGA | 0.833 |
| TCTCGGAGGACACCAAGGTCAGAGCTTTCCAGAG | 0.966 |
| CCTTACGGGTCACTCCAGGTTGTAGCATCGGAGT | 1.67 |
| TAGCCTACGTCAGATCGGGCCAGTATACGCTATA | -0.801 |
| CAAACTAGGTCACGATAGGTCAAAGTCGAATGAC | 2.13 |
| GCTGCTAGGTCAACTGATGGTCAGCAAAAGCTCG | 1.5 |
| ATACCAAGGTGATCGTGGGGTCGTTGATACTAAC | 0.817 |
| ATATGTAGGTTGTCGGGTCATTCAGTTTGCGCAT | 1.31 |
| TCAGACAGGTGAAGGTAACGCAGGTACGCAGTCG | 0.772 |
| CAAACTAGGTCACCGGAAGTTCAAAGTCCGCATG | 2.68 |
| TCTTGTAGATCAAAGGTAAAGAAAGCCGAAGCCT | 0.56 |
| CAAACTAGGTCACCGGAAGGTCAACGTCCGCATG | 2.07 |
| CCAGACAGGTGAGAAGGTAAATCAGCCTCGATTA | -0.268 |
| TCTGCTAGGTCAGTTGGTCAGTTAACGAGCTGCC | 0.618 |
| AGTCAAAGTTCATCTAGGTAACGTAGGATATGCT | 4.71 |
| CCTACTGGGACAAGGTCATTGATCAGTCAAAGCA | 1.7 |
